High-throughput results: PubChem BioAssay, several laboratories
Hits are enriched below; roughly 3.3% of the tested compounds scored in any of these assays.
Smad3 FoxH1 inh = Smad3/FoxH1 peptide binding inhibitors, primary screen, biochemical, TR-FRET; Mothers against decapentaplegic homolog 3 (Homo sapiens), P84022; TR-FRET Smad3/Dy647-FoxH1 peptide binding, europium anti-His; inhibition, % at 25 µM; 0.29% of 88,000 active;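 active = compounds that reduce the energy-transfer binding signal between the protein and its labelled peptide by more than half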;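 also: 0% = Smad3 plus labelled peptide maximal FRET and 100% = peptide-only background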
ERb SRC1 inh = inhibitors of ERβ-SRC1 coactivator interaction, primary screen, biochemical, TR-FRET, ERβ LBD, SRC-1 peptide; 1.3% of 86,000 active; Estrogen receptor beta (Homo sapiens), Q92731; inhibition, % at 25.6 µM; AID 633, 2007; TR-FRET ER-beta LBD / SRC1-Cy5 peptide binding; receptor agonist-loaded with 1 µM estradiol;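 active = compounds whose percent inhibition of the receptor-coactivator binding signal exceeds about 50% in the single-dose screen, limit read from the data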;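 also: 0% = receptor plus peptide wells without compound and 100% = peptide-only wells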
FAK inh = FAK kinase inhibitors, primary screen, biochemical; Focal adhesion kinase 1 (Homo sapiens), Q05397; biochemical FAK kinase activity assay; inhibition, %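 (tested at 7 µM)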; 0.84% of 97,000 active;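 also: 0% = DMSO and 100% = reference compound high control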
Candida biofilm = clotrimazole potentiators killing Candida biofilms, primary screen, with clotrimazole, Alamar Blue; 0.14% of 85,000 active; C. albicans biofilm + clotrimazole; inhibition, % at 6 µM;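 active = inhibition above 20%; inactive = inhibition below 20%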;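 also: preformed 24 hr biofilms exposed to compound for 48 hr; 0% = biofilm without compound and 100% = blank killed by clotrimazole plus chlorhexidine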
ERa SRC1 pot = enhancers of ERα–SRC-1 coactivator binding, primary screen, biochemical, TR-FRET, ERα LBD, low estradiol; Estrogen receptor (Homo sapiens), P03372; TR-FRET ERalpha-LBD/SRC-Cy5 coactivator binding, 2 h; 100 = basal binding, no effect; coactivator binding (% of control), % at 25.6 µM; 1.3% of 86,000 active; AID 639, 2007; in the data active = activity above about 200%;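 also: binding measured in presence of low estradiol as agonist stimulus; 0% = peptide alone without receptor and 100% = receptor with peptide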
ERa coact inh = ERα–SRC-1 coactivator interaction inhibitors, primary screen, biochemical, TR-FRET, ERα LBD, estradiol-bound; TR-FRET ER-alpha LBD / SRC-1 peptide; 1.7% of 86,000 active; Estrogen receptor (Homo sapiens), P03372; inhibition, % at 25.6 µM; in the data active = inhibition above about 50%;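 also: 0% = receptor plus peptide control and 100% = peptide only without receptor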
FAK inh conf = FAK kinase inhibitors, retest, confirmation, biochemical; 28% of 750 active; inhibition, % at 7 µM; AID 794, 2007; shares compounds with FAK inh; FAK kinase biochemical inhibition assay
An asterisk follows results filed as active; . = no result shown; [ ] = another dose, or the depositor's remark. Rule as the data show it, unless noted: active = inhibition above about 19%; inactive = the rest.

SMILES	Smad3 FoxH1 inh	ERb SRC1 inh	FAK inh	Candida biofilm	ERa SRC1 pot	ERa coact inh	FAK inh conf
CCOC(=O)c1ccc(NC(=O)CSc2nnc(-c3cccs3)n2C)cc1	1	-1	-1	4	149	6	.
c1csc(Cc2nn3c(-c4n[nH]c5c4CCC5)nnc3s2)c1	5	62*	28*	6	27	87*[fluorescence artefact?]	8
CCC(=O)Nc1nc2nc(-c3ccccc3)cc(-c3ccccc3)n2n1	.	.	24*	.	.	.	8
O=C(Cc1ccccc1)Nc1ccc(N2CCCC2)cc1	6	28	30*	-2	38	30	16
Cc1ccc(C(C2C(=O)CC(C)(C)CC2=O)C2C(=O)CC(C)(C)CC2=O)s1	.	.	22*	.	.	.	0
CC(C)(O)C#Cc1ccccc1C(=O)NC(CC(N)=O)C(=O)O (centres undefined)	4	-5	-4	1	113	-6	.
NC1=NC(c2ccc(F)cc2)n2c(nc3ccccc32)N1 (centres undefined)	4	11	-1	3	94	24	.
Cc1cc(NCCCN)nc(-c2ccccc2O)n1	21	-14	21*	1	123	-6	12
Cc1cc(=O)oc2cc(OCC(=O)OCC(=O)N3CCc4ccccc43)ccc12	5	10	1	7	177	15	.
Cc1sc2ncnc(SCC(=O)NCC(C)C)c2c1C	.	.	1	.	.	.	.
O=c1[nH]c(Nc2ccc(F)cc2)cc2ccccc12	.	.	36*	.	.	.	7
Cc1ccc(CNc2ccc(O)cc2)cc1	-13	65*[fluorescence artefact?]	52*	0	72	35	0
COc1ccc(-c2nc(Cn3c(SCc4ccc(F)cc4)nc4ccncc43)c(C)o2)cc1OC	1	27	-4	13	188	42	.
CSc1nc(C)cc(SCC(=O)Nc2ccccc2)n1	3	-14	0	7	95	-1	.
Cc1cccn2c(=O)c(C=Nc3ccccc3)c(NCc3ccco3)nc12	6	18	24*	5	105	12	4
O=[N+]([O-])c1cc(/C=N\Nc2nccs2)ccc1O	78*	100*[fluorescence artefact?]	91*	3	2	100*[fluorescence artefact?]	72*
CCOc1ccc2nc(NC3=NC(c4ccc(OC)cc4)CC(=O)N3)nc(C)c2c1 (centres undefined)	.	.	36*	.	.	.	25*
O=[N+]([O-])c1cc(Cl)cc2c1nc(NCCO)c1ccccc12	1	.	.	.	.	.	.
Nn1c(SCC(=O)Nc2cccc(F)c2)nnc1C1CCCCC1	4	1	-2	6	71	17	.
CCCc1nc2n[nH]c(N)c2c2c1CCCC2	3	4	21*	6	105	3	10
CCc1ccc2nc3n[nH]c(N)c3cc2c1	.	.	40*	.	.	.	20*
O=P(O)(O)c1ccccc1OCc1ccccc1	4	5	84*	1	102	4	81*
CCOC(=O)c1ccc(Nc2nc(-c3cccnc3)nc3ccccc23)cc1	.	.	22*	.	.	.	10
COC(=O)/C(=C/Nc1ccc(O)cc1)[N+](=O)[O-]	13	46	38*	5	88	8	-3
CC(C)CN(C(=O)COC(=O)c1cc2c(s1)CCC2)C1CCS(=O)(=O)C1 (centres undefined)	6	75*	30*	3	23	80*	9
SMILES	Smad3 FoxH1 inh	ERb SRC1 inh	FAK inh	Candida biofilm	ERa SRC1 pot	ERa coact inh	FAK inh conf
O=C(CSc1ncnc2c1cnn2Cc1ccccc1)Nc1ccc2c(c1)OCCO2	-1	-3	-1	9	97	1	.
Cn1c(C(=O)OC(C(=O)NC2CCCC2)c2ccncc2)cc2sccc21 (centres undefined)	6	25	2	10	90	18	.
COCCNC(=O)C(c1ccc(C)o1)N(C(=O)c1snc(C(N)=O)c1N)c1ccc(C)c(C)c1 (centres undefined)	-6	-3	23*	-1	100	6	9
CCC(C)C(NC(=O)C(C)NC(=O)CNC(=O)CNC(=O)OCc1ccccc1)C(=O)OC (centres undefined)	0	-11	-2	-3	101	-14	.
CC1CCC2(CC1)N=C(N)Nc1nc3ccccc3n12 (centres undefined)	-4	4	-3	8	38	63*[fluorescence artefact?]	.
c1ccc2c3c([nH]c2c1)-c1[nH]ncc1CC3	0	1	42*	2	110	-14	20*
N=c1c(C(=O)NCc2ccc(F)cc2)cc2c(=O)n3ccccc3nc2n1Cc1cccnc1	8	22	8	5	65	71*	.
COc1ccc(-c2nc(C)c(C(C)=O)n2O)cc1OC	-5	-4	-3	2	95	-5	.
Cc1nc2ccccc2c(=O)n1/N=C/c1ccc(N(C)C)cc1	6	4	1	9	94	-3	.
Cc1cccc(NC(=O)NCc2ccc3c(c2)cc(C)n3C)c1	17	10	22*	1	163	0	-7
COc1ccc2oc(=O)c(-c3nnc(NCc4ccco4)s3)cc2c1	13	57*[fluorescence artefact?]	21*	2	181	45	5
O=C1CC(c2ccco2)CC(O)=C1C=Nc1ccc(Br)cc1 (centres undefined)	16	9	0	-2	84	6	.
CCOC(=O)c1ccc2c(c1)nc(SC/C(O)=C(\C#N)c1nc3ccccc3[nH]1)n2CC	-11	21	.	-1	114	-3	.
CCCCOC(=O)Nc1nc(C)c(C(=O)OCC)s1	.	.	3	.	.	.	.
CCC(C)n1c(-c2cccs2)nc2nc3ccccc3nc21 (centres undefined)	-9	-11	5	6	101	2	.
O=S1(=O)N[C@H]2CC[C@H]3NS(=O)(=O)N[C@H]4CC[C@@H](N1)N4S(=O)(=O)N23	24	.	.	.	.	.	.
N=c1nc(N)nc(N)n1-c1ccc(S(N)(=O)=O)cc1	-17	.	.	.	.	.	.
CCOc1ccc(C(=O)Nc2cccc(-c3cc4ccccc4oc3=O)c2)cc1[N+](=O)[O-]	.	.	30*	.	.	.	13
O=c1c(O)c(-c2ccc3c(c2)OCO3)oc2ccccc12	.	.	20*	.	.	.	9
Fc1cccc(F)c1C(Nc1nncs1)Nc1nncs1	23	.	.	.	.	.	.
CN(C(=O)c1ccc(-c2nn(C)c(=O)c3ccccc23)cc1)c1ccccc1	15	-7	-3	-5	100	0	.
Cc1cc(SC(C)C(=O)Nc2c(C)n(C)n(-c3ccccc3)c2=O)nc2ccccc12 (centres undefined)	-3	-8	-2	5	90	-6	.
Oc1cccc2ccc(SSc3ccc4cccc(O)c4n3)nc12	60*	.	.	.	.	.	.
COc1cccc(-c2nc(-c3ccc(NC(=O)Cc4ccccc4OC)cc3)no2)c1	4	13	1	1	197	26	.
COc1ccc(-c2oc3ncnc(NCCN4CCOCC4)c3c2-c2ccc(OC)cc2)cc1	2	3	21*	10	90	7	10
O=C(Cc1ccc(Br)cc1)N1CCN(c2ccccc2O)CC1	.	.	-1	.	.	.	.
Cc1ccc2nc(Nc3nc(=O)c4ccccc4n3C)nc(C)c2c1	-15	43	.	1	71	60*	.
